Records with an inconclusive call do not appear. Calls of active or inactive are those of the source. Unless noted, the call rests on the fitted dose curve; in most records, active means well fitted curve in the direction sought with a large enough effect in the repeat runs; inconclusive means weak or mixed curves; inactive means no such curve, though single readings can be large; an effect the other way counts as inactive or inconclusive.

Test [1] is described as follows: qHTS assay to identify small molecule antagonists of the vitamin D receptor (VDR) signaling pathway - cell viability counter screen (AID 743225). Further: nearly all actives have a fitted effect of over 50% in size. Further: potency means the concentration at half of the fitted maximal effect. In a few lines: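 VDR-UAS-bla HEK 293T cells were plated and incubated 4 h at 37C, then dosed with compound plus 3 nM (final) 1-alpha,25-dihydroxyvitamin D3 for 16 h. After the 2 h beta-lactamase read, viability in the same wells was read as CellTiter-Glo luminescence after 30 min at room temperature.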

Test [2] can be described thus: qHTS assay to identify small molecule agonists of the NFkB signaling pathway (AID 1159509; active means well fitted curve in the direction sought with a large enough effect in the signal ratio in the repeat runs, not every such curve was filed as active; the % refers to the signal ratio). An outline of the steps:
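Agonist activity was read as beta-lactamase-driven FRET change (460 and 530 nm emission, 405 nm excitation) following 1.5 hr substrate loading at room temperature. Beforehand, ME-180 NFkB-bla reporter cells were treated with compounds for 5 hr at 37 C.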
A general note: In qHTS, concentration-response curves come from the screen itself.

The nature of test [3]: qHTS assay to identify small molecule agonists of the endoplasmic reticulum stress response signaling pathway (AID 1159516; active means well fitted activation curve with a large enough effect in the signal ratio in the repeat runs, not every such curve was filed as active; the % refers to the signal ratio). An outline of the steps: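 Fluorescence at 460 and 530 nm (405 nm excitation) reports beta-lactamase from an ER stress response element in HeLa cells treated 5 hr at 37 C.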
A short description of test [4]: qHTS assay to identify small molecule agonists of the endoplasmic reticulum stress response signaling pathway - cell viability counter screen (AID 1159517; calls by dose curve; further: nearly all actives have a fitted effect of over 50% in size). An outline of the steps: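 Cpd-treated ESRE-bla HeLa (5 hr, 37 C) → LiveBLAzer 2 hr RT → CellTiter-Glo 30 min RT → luminescence.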
The nature of test [5]: qHTS assay to identify small molecule antagonists of the retinoid-related orphan receptor gamma (ROR-gamma) signaling pathway - cell viability counter screen (AID 1159520). Further: nearly all actives have a fitted effect of over 50% in size. An outline of the steps:
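Tet-on ROR gamma CHO cells (1,000/well) were plated 4 hr, given compounds in DMSO for 2 hr at 37 C, then induced with 1 uM final doxycycline for 16 hr. Viability was read as ATP by CellTiter-Glo luminescence after 30 min.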

The target in test [6] is Nuclear receptor ROR-gamma (Homo sapiens) (UniProt P51449). Nature of the test: qHTS assay to identify small molecule antagonists of the retinoid-related orphan receptor gamma (ROR-gamma) signaling pathway (AID 1159521; further: nearly all actives have a fitted effect of over 50% in size; further: potency means the concentration at half of the fitted maximal effect). An outline of the steps:
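Tet-on ROR-gamma CHO cells with ROR response element-luciferase reporter; compounds added 2 hr before 1 uM doxycycline induction, then 16 hr at 37 C. Antagonism scored as decreased ONE-Glo luminescence.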

Test [7] can be described thus: qHTS assay to identify small molecule agonists of the AP-1 signaling pathway - cell viability counter screen (AID 1159525; calls by dose curve; further: nearly all actives have a fitted effect of over 55% in size). An outline of the steps:
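Each titration point was normalised to DMSO and tetra n-octyl ammonium bromide controls. The read was Cell Titer Glo luminescence after 30 min at RT, following 5 h compound exposure of ME-180 AP-1-bla cells at 37 °C.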

Test [8] can be described thus: qHTS assay to identify small molecule agonists of the AP-1 signaling pathway (AID 1159526; calls by dose curve).
Test [9] concerns the target Retinoic acid receptor RXR-alpha (Homo sapiens) (UniProt P19793). As to the kind of experiment: qHTS assay to identify small molecule agonists of the RXR signaling pathway (AID 1159527; calls by dose curve; further: nearly all actives have a fitted effect of over 35% in size). An outline of the steps:
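GeneBLAzer RXR-alpha-UAS-bla HEK 293T cells in 2% charcoal-stripped FBS medium were exposed to compounds for 16 hr at 37 C in agonist mode. Beta-lactamase reporter read as 460/530 nm FRET ratio after 2 hr substrate loading.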

Test [10] can be described thus: qHTS assay to identify small molecule agonists of the RXR signaling pathway - cell viability counter screen (AID 1159529). Further: nearly all actives have a fitted effect of over 50% in size. Further: potency means the concentration at half of the fitted maximal effect. An outline of the steps:
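RXR-alpha-UAS-bla HEK 293T cells in medium with 2% charcoal-stripped FBS were pre-incubated 5 hr, then compound-treated 16 hr at 37 C. Viability was read by CellTiter-Glo luminescence in the same wells as the beta-lactamase assay, with tetraoctyl ammonium bromide as positive control.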

Test [11] can be described thus: qHTS assay to identify small molecule antagonists of the retinoid acid receptor (RAR) signaling pathway - cell viability counter screen (AID 1159551). Further: nearly all actives have a fitted effect of over 35% in size. In a few lines:
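In this counter screen, the RARE-luciferase line C3RL4 was exposed for 6 h at 37 C and 5% CO2 to compounds with retinol at 1 uM final. Cellular ATP, read by luminescence, served as the viability measure.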

The nature of test [12]: qHTS assay to identify small molecule antagonists of the retinoic acid receptor (RAR) signaling pathway (AID 1159552; further: nearly all actives have a fitted effect of over 50% in size; further: potency means the concentration at half of the fitted maximal effect). An outline of the steps: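 Retinol signaling pathway inhibitors screened in C3RL4 RARE-luciferase reporter cells seeded overnight at 37 C, then compounds added with 1 uM (final) retinol as pathway substrate. After 6 hr at 37 C, luciferase luminescence read after 30 min at room temperature.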

A short description of test [13]: qHTS assay to identify small molecule agonists of the retinoic acid receptor (RAR) signaling pathway (AID 1159553). Further: potency means the concentration at half of the fitted maximal effect. The note with it: C3RL4 RARE luciferase reporter, agonist, 6 h; activation: at 73.3 µM (top of the series). An outline of the steps:
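In this cell-based screen, 1,000 C3RL4 cells per well were cultured overnight, dosed with test chemicals in DMSO for 6 hr, and assessed for RARE luciferase luminescence.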

Test [14] is described as follows: qHTS assay to identify small molecule agonists of the NFkB signaling pathway - cell viability counter screen (AID 1159515; calls by dose curve; further: nearly all actives have a fitted effect of over 55% in size). In a few lines: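 Tox21 library compounds were tested for cytotoxicity against NFkB-bla ME-180 cells during a 5 hr exposure at 37 C. CellTiter-Glo luminescence served as the viability read-out.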

Sequence of Retinoic acid receptor RXR-alpha (Homo sapiens) (P19793 whole entry, looked up): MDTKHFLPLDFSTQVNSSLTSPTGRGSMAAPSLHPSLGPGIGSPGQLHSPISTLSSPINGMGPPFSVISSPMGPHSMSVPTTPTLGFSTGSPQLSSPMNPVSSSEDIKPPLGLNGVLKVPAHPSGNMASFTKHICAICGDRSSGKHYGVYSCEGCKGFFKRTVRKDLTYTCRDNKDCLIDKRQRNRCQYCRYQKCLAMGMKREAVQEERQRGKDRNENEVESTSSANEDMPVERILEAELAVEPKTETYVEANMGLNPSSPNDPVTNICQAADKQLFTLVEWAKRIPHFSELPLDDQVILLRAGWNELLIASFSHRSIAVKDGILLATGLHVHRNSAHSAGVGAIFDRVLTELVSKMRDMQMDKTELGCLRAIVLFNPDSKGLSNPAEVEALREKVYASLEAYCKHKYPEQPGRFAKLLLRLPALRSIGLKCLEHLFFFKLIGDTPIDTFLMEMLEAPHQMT

As to `O=C(/C=C/c1ccc(O)c(O)c1)O[C@@H]1C[C@@](OC(=O)/C=C/c2ccc(O)c(O)c2)(C(=O)O)C[C@@H](O)[C@@H]1O`, the Potency result in test [1], in [2], in [3], in [4], in test [5] and in test [6] was “inactive” each time. The Potency result in test [7], in [8], in test [9], in [10], in [11] and in test [12] was “inactive” in each case. Also, the Potency result in test [13] was “inactive”.
Take `Cc1ccccc1N=C(N)Nc1ccccc1C`: the Potency entry in test [2], in test [3], in test [4], in [5], in test [6] and in test [7] was “inactive” in each case. Besides, the Potency result in test [8], in [9], in [10], in test [11] and in test [12] was “inactive” each time.
Take `OC(CCN1CCCC1)(c1ccccc1)C1CCCCC1` (stereo not drawn): the Potency result in test [2], in test [14], in test [6], in test [7], in test [9] and in test [10] was “inactive” in each case. The Potency result in test [11] and in test [13] was “inactive” in each case.
For `C=CC(=O)OCC1CC2CC1C1CCC(COC(=O)C=C)C21` (stereo not drawn), the Potency entry in test [2] and in test [14] was “inactive” in each case. For the same compound, the Potency in test [6] was 54.5 µM (active); in test [10], 43.6 µM (active); in test [12], 8.63 µM (active).
As to `CCC(=O)C1CC(C(C)C)CC=C1C` (stereo not drawn), the Potency result in test [2], in test [3], in test [4], in test [5], in [6] and in test [7] was “inactive” each time. Further, the Potency result in test [8], in [9], in test [10], in test [11], in test [12] and in test [13] was “inactive” throughout.
Regarding `CCCCOc1ccc(OCCCN2CCOCC2)cc1`, the Potency entry in [2], in test [3], in test [4], in test [5], in [6] and in test [7] was “inactive” throughout. The Potency result in test [8], in test [9], in test [10], in test [11] and in [12] was “inactive” throughout. Further, the Potency in [13] was 21.1 µM (active).
As to `CN(C)CCN1C(=O)c2ccccc2N(C)c2ccccc21`, the Potency result in test [1], in test [2], in [14], in test [6], in [7] and in test [9] was “inactive” throughout. Moreover, the Potency entry in test [10], in test [11] and in test [12] was “inactive” throughout.
Regarding `N#CCc1ccc(Cl)cc1Cl`, the Potency entry in [1], in [2], in [3], in test [4], in test [5] and in test [6] was “inactive” each time. For the same compound, the Potency entry in test [7], in test [8], in test [9], in [10], in [11] and in test [12] was “inactive” in each case. Also, the Potency result in test [13] is “inactive”.
Take `CCCC(=O)C(=O)O`: the Potency entry in [1], in [2], in test [3], in [4], in test [5] and in test [6] was “inactive” each time. Besides, the Potency entry in test [7], in [8], in [9], in test [10], in test [11] and in test [12] was “inactive” each time. Also, in test [13], the Potency entry was “inactive”.
In the case of `C[C@@H]1CN(CCCn2c3ccccc3c3ccccc32)C[C@H](C)N1`, the Potency was 23.9 µM (active) in test [1], 23.9 µM (active) in test [10] and 33.5 µM (active) in [12]. The Potency entry in [2], in [14], in test [7] and in test [8] was “inactive” in each case.
Take `COc1ncnc(NS(=O)(=O)c2ccc(N)cc2)c1OC`: the Potency result in test [1], in test [2], in test [3], in test [4], in test [5] and in test [6] was “inactive” in each case. For the same compound, the Potency entry in [7], in test [8], in test [9], in [10], in test [11] and in test [12] was “inactive” throughout. The Potency result in test [13] was “inactive”.
Consider `Nc1ncnc2c1ncn2[C@H]1CC[C@@H](CO)O1`, for which the Potency entry in test [2], in test [3], in test [4], in test [5], in test [6] and in test [7] was “inactive” in each case. The Potency result in [8], in [9], in test [10], in test [11] and in test [12] was “inactive” throughout.
As for `CC(C)(c1ccccc1)c1ccccc1`, the Potency entry in [1], in test [2], in [3], in test [4], in test [5] and in test [6] was “inactive” in each case. The Potency entry in test [7], in [8], in [9], in [10], in test [11] and in [12] was “inactive” in each case. Besides, the Potency entry in test [13] was “inactive”.
On to `CCCCCCC(C)(C)C(=O)O`, for which the Potency result in test [1], in test [2], in test [3], in test [4], in [5] and in [6] was “inactive” each time. Further, the Potency result in [7], in test [8], in test [9], in [10], in [11] and in [12] was “inactive” in each case. In test [13], the Potency result was “inactive”.
